Sampled rows, rich in hits. Any-hit rate of the full collection: about 2.6%.
AmpC inh det: Promiscuous and Specific Inhibitors of AmpC Beta-Lactamase (assay with detergent). P00811. purified AmpC, nitrocefin hydrolysis with detergent. Potency, µM (highest dose often 28.7 µM), inactives show at the highest dose activity change, negative = inhibition. 0.09% of 71,000 active. AID 584, 2007; active = well fitted curve in the direction sought with a large enough effect; inconclusive = small, poorly fitted or top-dose-only effect; note: % is set by controls: 0 for no effect and ±100 for the full control effect
Target sequence (P00811 whole entry, looked up): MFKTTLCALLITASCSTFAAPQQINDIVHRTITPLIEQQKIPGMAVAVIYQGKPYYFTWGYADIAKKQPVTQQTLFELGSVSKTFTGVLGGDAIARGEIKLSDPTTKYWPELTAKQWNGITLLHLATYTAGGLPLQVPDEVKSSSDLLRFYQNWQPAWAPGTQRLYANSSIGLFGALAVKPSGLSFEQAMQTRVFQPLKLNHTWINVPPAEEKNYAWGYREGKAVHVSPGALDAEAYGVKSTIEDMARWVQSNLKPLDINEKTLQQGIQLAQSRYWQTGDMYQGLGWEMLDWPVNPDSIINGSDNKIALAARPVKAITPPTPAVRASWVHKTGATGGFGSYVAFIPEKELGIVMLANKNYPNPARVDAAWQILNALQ
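E. coli AmpC (5.3 nM) in 20 mM phosphate pH 7.0 with 0.01% Triton X-100, preincubated 15 min RT with compound; nitrocefin (2 uL of 800 uM stock) hydrolysis followed by 480 nm absorbance every 20 s over 4 min.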
AmpC inh no det: Promiscuous and Specific Inhibitors of AmpC Beta-Lactamase (assay without detergent); AmpC nitrocefin hydrolysis, absorbance 480 nm, no detergent; Potency, µM (titrated, usually from 28.7 µM), inactives show at the highest dose activity change, negative = inhibition; 1.8% of 71,000 active; AID 585, 2007; note: % of control where 0% means no effect
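Enzyme, pH 7.0 phosphate. Compound titrations were pre-incubated with AmpC for 15 min at room temperature before nitrocefin (stock 800 uM) addition; product formation was recorded at 480 nm every 20 s for 4 min.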
Prx2 Sm inh: Schistosoma Mansoni Peroxiredoxins (Prx2); 0.07% of 65,000 active; Schistosoma mansoni peroxiredoxin 2 (Prx2); S. mansoni Prx2 activity coupled to TGR/GSH (TGR is thioredoxin glutathione reductase), NADPH fluorescence loss, qHTS; Potency, µM
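Purified S. mansoni TGR and Prx2 in pH 7.4 phosphate buffer with EDTA and Tween-20 were preincubated with compounds for 15 min. Further NADPH/GSH was added, then a 2.5 mM H2O2 aliquot initiated turnover, followed kinetically by NADPH fluorescence.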
LT uptake inh: qHTS Assay for Anthrax Lethal Toxin Internalization. Cells, anthrax lethal toxin internalization, FRET ratio (460/530). Potency, µM (doses to about 40 µM), for the others: at the highest dose activity change, negative = inhibition, usual class: inhibitors. 0.67% of 70,000 active. AID 912, 2007; note: % is set by controls: 0 for no effect and ±100 for the full control effect; nearly all actives have a fitted effect of over 50% in size
An asterisk follows results filed as active; ? = inconclusive; . = no result given; ! = repeats disagree; [ ] = remark or other dose. Unless noted, calls come from the whole dose curve. Potency is the fitted concentration of half-maximal effect.

SMILES | AmpC inh det | AmpC inh no det | Prx2 Sm inh | LT uptake inh
COc1cc(C2C(C(=O)OC(C)C)=C(C)Nc3ncnn32)cc(OC)c1OC (stereo unspecified) | 14% | 4µM*[single pt active] | >57 | -1%
O=S(=O)(C[C@H](O)C(Cl)(Cl)Cl)NNc1ccccc1 | 0%[5.75 µM] | -7%[5.75 µM] | >57 | -7%[8 µM]
COc1ccccc1NC(=O)Nc1nc(-c2cccnc2)nc2ccccc12 | 0% | -7% | >57 | -1%
Cc1ccc(S(=O)(=O)n2nc(C)c(Br)c2C)c(C)c1C | 8% | -8% | >57 | 13µM*
COc1ccc(Oc2ncc3nc(C)c(=O)n(Cc4ccc(F)cc4)c3n2)cc1 | -3% | 103% | >57 | -3%
CCOC(=O)C1CCCN(c2c(NCCCN(C)Cc3ccccc3)c(=O)c2=O)C1 (stereo unspecified) | -3% | -4% | >57 | -11%
N#Cc1ccc(CN2CCC3(CC2)CCN(S(=O)(=O)c2ccccc2)CC3)cc1 | -4% | 27% | >57 | 0%
NS(=O)(=O)c1nc(S(=O)(=O)O)c2[nH]cnc2n1 | -1%[5.75 µM] | -2%[5.75 µM] | >57 | ?
CC(C)=CCC/C(C)=C/CO/N=C1/C[C@@H](O)[C@@H](O)[C@@H]2[C@@H]3C(=O)N(C4CCCCC4)C(=O)[C@H]3CC[C@@H]12 | . | . | . | -23%[8 µM]
CC1=C(C(=O)OC(C)C)C(c2c[nH]c3ccccc23)n2ncnc2N1 (stereo unspecified) | 12% | 4µM*[single pt active] | >57 | 4%
Cn1c(=O)c2cc(S(=O)(=O)NC(Cc3ccccc3)C(=O)NCc3ccco3)ccc2n(C)c1=O (stereo unspecified) | 10% | 4µM*[single pt active] | >57 | -4%
Cc1cc(-c2ccc(N=Nc3cc(S(=O)(=O)O)c4ccccc4c3N)c(C)c2)ccc1N=Nc1cc(S(=O)(=O)O)c2ccccc2c1N | 13µM* | 5µM* | . | ?
c1ccc(CCc2cccnc2)nc1 | 1%[5.75 µM] | -9%[5.75 µM] | >57 | 0%[8 µM]
C=CCn1c2ccccc2c2nnc(SCCCn3c(=O)[nH]c4ccccc43)nc21 | -3% | 21% | . | 6.3µM*
COc1ccc(CCNc2oc(COc3ccccc3Cl)nc2C#N)cc1OC | 13% | 51% | >57 | 16µM*
COc1ccc(Cl)cc1NC(=O)Cn1c(=O)n2nc(C)nc2c2ccccc21 | 11% | 4µM*[single pt active] | >57 | -4%
COC(=O)C(CC(=O)c1ccc(Br)cc1)n1ccnc1 (stereo unspecified) | -4% | 7% | >57 | 13µM*
COC(=O)NC(CC(C)=O)c1ccccc1 (stereo unspecified) | . | . | . | -15%[8 µM]
CC(C)[C@@H](CC(=O)N[C@@H]1CCNC[C@H]1C(=O)N[C@H](CC(=O)N[C@@H](CCC(=O)O)CC(=O)O)Cc1c[nH]c2ccccc12)NC(=O)C[C@H](CO)NC(=O)[C@@H]1CNCC[C@H]1N | -4% | 15% | >57 | 4%
CCOC(=O)c1ccc(N2CSC3=C(C#N)C(c4cccs4)CC(=O)N3C2)cc1 (stereo unspecified) | 7% | 2.5µM* | >57 | -19%
Cc1csc2nc(CSc3nc4ccccc4o3)c(Br)n12 | -4% | 18% | >57 | 13µM*
COc1nc(Nc2cccc(C(F)(F)F)c2)nc(OC)n1 | 8% | -13% | >57 | -21%
O=c1c2c([nH]c3ccc(Br)cc13)CCCC2 | -3% | -16% | >57 | 3%
CCc1nccn1S(=O)(=O)c1ccc(C)c(C)c1 | 1% | -5% | >57 | -16%
CCOC(=O)C(C)Sc1nnc(Cc2cc(=O)[nH]c(=O)[nH]2)n1-c1ccc(OCC)cc1 (stereo unspecified) | 11% | 4µM*[single pt active] | >57 | 1%
SMILES | AmpC inh det | AmpC inh no det | Prx2 Sm inh | LT uptake inh
Cc1ccccc1Cn1nc(C)c(NC(=O)c2noc3c2CCc2ccccc2-3)c1C | 13% | 64% | ? | ?
CCOC(=O)C1=C(N)Oc2ccc(Br)cc2[C@@H]1[C@@H](C#N)C(=O)OCC | 0% | 0% | 39* | ?
CCC(=C(CC)c1ccc(O)cc1)c1ccc(O)cc1 | 3%[12.8 µM] | -19%[12.8 µM] | >57 | -8%[3.58 µM]
COc1ccc(-c2coc3cc(O[C@@H]4O[C@@H](CO)[C@@H](O)[C@@H](O)[C@H]4O)cc(O)c3c2=O)cc1 | -1% | 25% | >57 | ?
O=C(c1cnccn1)N1CCC[C@@]2(CCN(c3ccncc3)C2)C1 | -1% | 8% | >57 | ?
Cc1nc2ccccc2c2oc(C(=O)NCC3COc4ccccc4O3)cc12 (stereo unspecified) | 8% | 117% | >57 | 5µM*
O=C(NC1CCCc2ccccc21)C1CCC(CNc2c(N3CCOCC3)c(=O)c2=O)CC1 (stereo unspecified) | 10% | 3.2µM*[single pt active] | >57 | ?
Cc1cc(NC(=O)CSc2nc3ccccc3c(=O)n2Cc2ccccc2)no1 | -2% | -20% | >57 | -9%
CS(=O)(=O)N1CCC[C@@]2(CCN(Cc3ccc(C#N)cc3)C2)C1 | 1% | -5% | >57 | ?
